The source of these data is PubChem BioAssay (EPA / NIEHS).

The structures appear in SMILES notation. Results filed as inconclusive are left out. Calls of active or inactive are those of the source. Rule for the calls, unless noted: active = hit-call score of the fitted dose curve at least 0.9, where 1 is the maximum; inactive = score below 0.9.

A short description of assay [1]: ACEA_ER_80hr: ACEA Biosciences xCELLigence Real-Time Cell Analysis on Estrogen Receptor Agonism for Proliferation (AID 2282667; active = hit-call score of the fitted dose curve at least 0.9, where 1 is the maximum). As to conditions: T47D proliferation, impedance (xCELLigence), 80 h. The method in brief: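 T47D human breast cells were seeded on electrode plates, monitored overnight, then exposed continuously to compounds in eight-point 1:4 dilutions from 100 uM (max 0.5% DMSO). Impedance-based growth was read at 80 h, fitted upward relative to DMSO.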

Assay [2] is described as follows: ATG_CRE_CIS: Attagene CIS-FACTORIAL HepG2 Assay for human cAMP Responsive Element (CRE) binding protein 3 (AID 2282926). As to conditions: HepG2 CRE cis-reporter, Attagene multiplexed mRNA; actives raise or lower the signal. The method in brief:
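Capillary electrophoresis of 6-FAM-labelled, HpaI-digested PCR products quantified reporter transcripts. These came from HepG2 transiently transfected with cis-element reporters and exposed to test chemicals for 24 hours, with DMSO defining baseline activity.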

In assay [3] the target is CCAAT/enhancer-binding protein beta (Homo sapiens) (UniProt P17676). Description: ATG_C_EBP_CIS: Attagene CIS-FACTORIAL HepG2 Assay for human CCAAT/Enhancer Binding Protein (C/EBP) beta (AID 2282927). As to conditions: HepG2 Attagene cis-factorial transcription factor reporter; actives raise or lower the signal. The method in brief: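 Transiently transfected HepG2 (MRTU library, endogenous TF-driven promoters); 24 h dosing; total RNA → oligo(dT) RT → PCR → 6-FAM primer extension → HpaI digest → CE; fit bidirectionally vs DMSO.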

A short description of assay [4]: ATG_CMV_CIS: Attagene CIS-FACTORIAL HepG2 Assay for human CMV (Internal Marker) (AID 2282928).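 Note: endpoint acts as a background internal control marker rather than a target.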 As to conditions: HepG2 CMV promoter reporter, transcription factor profiling; actives raise or lower the signal. The procedure, abridged: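 Fluorescence intensity of RT-PCR-derived reporter fragments, resolved by capillary electrophoresis, gives the signal. HepG2 liver cells bearing transfected cis-element reporters were treated 24 h; activity in either direction was fit relative to DMSO-treated controls.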

Assay [5] is described as follows: ATG_DR4_LXR_CIS: Attagene CIS-FACTORIAL HepG2 Assay for human Liver X Receptor (LXR), DR4 submotif (AID 2282929). As to conditions: HepG2 Attagene DR4 cis-reporter, mRNA transcription; actives raise or lower the signal. The procedure, abridged: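 Endogenous factor activity at a DR4 cis-element is read as reporter mRNA in transiently transfected HepG2 cells. Exposure lasts 24 h; transcripts are amplified, fluorescently labelled and sized by capillary electrophoresis, with DMSO as baseline.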

Assay [6] addresses Aryl hydrocarbon receptor (Homo sapiens) (UniProt P35869). Description: ATG_Ahr_CIS: Attagene CIS-FACTORIAL HepG2 Assay for human Aryl Hydrocarbon Receptor (Ahr) (AID 2282930). As to conditions: HepG2 AhR cis-factorial reporter transcription; actives raise or lower the signal. The method in brief: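 Read-out: reporter mRNA quantified by RT-PCR with fluorescent primer extension and capillary electrophoresis. Human HepG2 liver cells carried transfected cis-promoter reporter units and were exposed to chemical for 24 h; gain or loss fitted relative to DMSO.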

Assay [7] can be described thus: ATG_AP_1_CIS: Attagene CIS-FACTORIAL HepG2 Assay for human Activator Protein 1 (AP-1) (AID 2282931). As to conditions: HepG2 Attagene cis-factorial AP-1 reporter mRNA; actives raise or lower the signal. The method in brief:
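Fluorescence of labelled PCR fragments separated by capillary electrophoresis gives reporter mRNA levels. HepG2 with transfected cis-regulated reporter units, 24 h exposure; DMSO serves as baseline for bidirectional curve fits.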

Assay [8] is described as follows: ATG_AP_2_CIS: Attagene CIS-FACTORIAL HepG2 Assay for human Activator Protein 2 (AP-2) (AID 2282932). As to conditions: HepG2 AP-2 cis-reporter, Attagene transcription factor profiling; actives raise or lower the signal. The method in brief: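 Liver-derived HepG2 line, cis-reporter system measuring endogenous factors; 24 h dosing; reporter mRNA detected by fluorescent RT-PCR and capillary electrophoresis.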

Assay [9] in a line: ATG_BRE_CIS: Attagene CIS-FACTORIAL HepG2 Assay for human Bone Morphogenetic Protein (BMP) Response Element (BRE) (AID 2282933). As to conditions: HepG2 BMP response element reporter, Attagene transcription factor profiling; actives raise or lower the signal. The procedure, abridged: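 A HepG2 multiplex reporter system measured inducible reporter mRNA 24 h post-dosing. Detection: RT-PCR, 6-FAM primer extension, HpaI digestion, capillary electrophoresis. Activity fitted bidirectionally relative to DMSO.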

The target of assay [10] is Transcription factor E2F1 (Homo sapiens) (UniProt Q01094). Put plainly: ATG_E2F_CIS: Attagene CIS-FACTORIAL HepG2 Assay for human E2F Transcription Factor 1 (AID 2282935). As to conditions: HepG2 Attagene cis-reporter, E2F reporter RNA transcripts; actives raise or lower the signal. The method in brief:
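Liver-derived HepG2 cells expressing transfected promoter-driven reporter units received test chemical for 24 hours. Signal gains or losses were fitted bidirectionally against DMSO.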

A short description of assay [11]: ATG_E_Box_CIS: Attagene CIS-FACTORIAL HepG2 Assay for human Enhancer Box (E-box) (AID 2282936). As to conditions: HepG2 E-box cis-reporter transcription, actives raise or lower the signal. The method in brief:
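In this cell-based setup, HepG2 cells bearing transfected promoter-driven reporter units were exposed to chemicals for 24 h; reporter transcripts were amplified, 6-FAM-labelled, cut with HpaI and sized by capillary electrophoresis.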

Assay [12] is described as follows: ATG_M_61_CIS: Attagene CIS-FACTORIAL HepG2 Assay for M61 Transcription Factor (Internal Marker) (AID 2282937). As to conditions: HepG2 Attagene CIS-FACTORIAL M61 internal marker reporter; actives raise or lower the signal. The method in brief: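 This endpoint serves as an internal background control within a multiplexed HepG2 cis-reporter panel. Cells are exposed for 24 h; reporter mRNA is amplified, fluorescently labelled and sized by capillary electrophoresis, with DMSO as negative control.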

The nature of assay [13]: ATG_EGR_CIS: Attagene CIS-FACTORIAL HepG2 Assay for human Early Growth Response 1 (EGR1) (AID 2282938). As to conditions: HepG2 Attagene CIS-FACTORIAL EGR reporter mRNA; actives raise or lower the signal. The procedure, abridged: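 HepG2, transient MRTU transfection (cis promoters), 24 h compound. RNA → RT (oligo-dT) → PCR → 6-FAM labelling → HpaI cut → CE fluorescence. Bidirectional fit, DMSO baseline.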

A short description of assay [14]: ATG_M_19_CIS: Attagene CIS-FACTORIAL HepG2 Assay for M19 Transcription Factor (Internal Marker) (AID 2282939). As to conditions: HepG2 Attagene CIS-FACTORIAL M19 internal marker reporter; actives raise or lower the signal. The procedure, abridged:
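Chemical-treated HepG2 (24 h) with MRTU constructs; reporter transcripts detected by fluorescent RT-PCR fragment analysis on capillary electrophoresis. Internal background marker, DMSO as baseline.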

The nature of assay [15]: ATG_ERE_CIS: Attagene CIS-FACTORIAL HepG2 Assay for Estrogen Response Element (ERE) (AID 2282940). As to conditions: HepG2 ERE cis-reporter, Attagene RNA transcript; actives raise or lower the signal. The procedure, abridged:
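Human liver cells (HepG2) bearing transiently transfected, promoter-regulated reporter units were exposed 24 h. Reporter mRNA induction was detected by capillary electrophoresis of labelled RT-PCR products and fitted bidirectionally to DMSO.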

Assay [16] in a line: ATG_Ets_CIS: Attagene CIS-FACTORIAL HepG2 Assay for human Erythroblast Transformation Specific (ETS) (AID 2282941). As to conditions: HepG2 ETS cis-reporter transcription, actives raise or lower the signal. The procedure, abridged: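 Multiplexed reporter transcript profiling: HepG2, 24 h treatment, total RNA to cDNA, PCR, 6-FAM labelling, HpaI cut, capillary electrophoresis. Gain- or loss-of-signal fitted against DMSO.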

Assay [17] has as its target Hepatocyte nuclear factor 3-beta (Homo sapiens) (UniProt Q9Y261). Description: ATG_FoxA2_CIS: Attagene CIS-FACTORIAL HepG2 Assay for human Forkhead box A2 (FOXA2) (AID 2282942). As to conditions: HepG2 cis-reporter transcription factor activity, 24 h; actives raise or lower the signal. The method in brief: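 Cells: HepG2, transient multiplex reporter transfection. Exposure 24 h. Detection: reporter-specific RT-PCR, fluorescent labelling, restriction digest, capillary electrophoresis. Analysis: bidirectional curve fit, DMSO as negative control.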

Assay [18] is described as follows: ATG_FoxO_CIS: Attagene CIS-FACTORIAL HepG2 Assay for human Forkhead box O (FoxO) (AID 2282943). As to conditions: HepG2 Attagene cis-reporter, FoxO element, mRNA; actives raise or lower the signal. The procedure, abridged:
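Read-out: fluorescence of 6-FAM-labelled reporter cDNA fragments resolved by capillary electrophoresis. Transiently transfected HepG2 cells were dosed for 24 h; activity fitted in both directions relative to DMSO controls.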

Assay [19] can be described thus: ATG_GATA_CIS: Attagene CIS-FACTORIAL HepG2 Assay for human GATA Binding Protein (AID 2282944). As to conditions: HepG2 GATA cis-element reporter, Attagene multiplex mRNA; actives raise or lower the signal. The method in brief: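 Transfected cis-reporter HepG2 cells were treated with chemicals for 24 hours. Total RNA was then converted to cDNA, amplified with reporter-specific primers and analysed by fluorescent capillary electrophoresis, using DMSO-treated wells as baseline.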

Assay [20] addresses Retinoic acid receptor alpha (Homo sapiens) (UniProt P10276). Description: ATG_DR5_RAR_CIS: Attagene CIS-FACTORIAL HepG2 Assay for human Retinoic Acid Receptor Alpha (RARE), DR5 submotif (AID 2282934). As to conditions: HepG2 Attagene cis-factorial RARE DR5 reporter, mRNA; actives raise or lower the signal. The method in brief:
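Read-out: DR5-driven reporter transcript measured by RT-PCR, 6-FAM primer extension, HpaI digest and capillary electrophoresis. Human HepG2 liver cells carry transiently transfected cis-element reporter constructs; dosing lasts 24 h. Gain or loss of signal fitted against DMSO baseline.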

Chain of Transcription factor E2F1 (Homo sapiens) (Q01094 whole entry, looked up): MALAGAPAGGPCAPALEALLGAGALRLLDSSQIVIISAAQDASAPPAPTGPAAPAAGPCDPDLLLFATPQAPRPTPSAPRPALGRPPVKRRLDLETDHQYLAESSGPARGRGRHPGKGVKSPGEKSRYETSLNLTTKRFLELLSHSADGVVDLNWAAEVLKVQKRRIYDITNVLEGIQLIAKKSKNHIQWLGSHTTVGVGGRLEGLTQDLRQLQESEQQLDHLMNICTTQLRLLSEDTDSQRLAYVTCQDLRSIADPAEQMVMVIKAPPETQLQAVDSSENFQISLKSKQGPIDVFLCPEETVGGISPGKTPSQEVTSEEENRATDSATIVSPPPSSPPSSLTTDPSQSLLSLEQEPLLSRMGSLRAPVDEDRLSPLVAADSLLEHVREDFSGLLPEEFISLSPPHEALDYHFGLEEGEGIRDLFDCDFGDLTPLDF
Chain of CCAAT/enhancer-binding protein beta (Homo sapiens) (P17676 whole entry, looked up): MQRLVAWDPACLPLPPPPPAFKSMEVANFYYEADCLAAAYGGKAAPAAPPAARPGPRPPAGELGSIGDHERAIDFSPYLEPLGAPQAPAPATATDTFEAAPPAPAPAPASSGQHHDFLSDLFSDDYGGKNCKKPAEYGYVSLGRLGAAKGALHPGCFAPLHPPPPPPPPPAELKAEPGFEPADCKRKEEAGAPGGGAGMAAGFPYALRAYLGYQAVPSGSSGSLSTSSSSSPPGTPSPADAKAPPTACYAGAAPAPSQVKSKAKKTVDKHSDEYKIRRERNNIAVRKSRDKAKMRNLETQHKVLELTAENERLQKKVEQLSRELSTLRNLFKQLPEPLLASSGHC
Chain of Aryl hydrocarbon receptor (Homo sapiens) (P35869 whole entry, looked up): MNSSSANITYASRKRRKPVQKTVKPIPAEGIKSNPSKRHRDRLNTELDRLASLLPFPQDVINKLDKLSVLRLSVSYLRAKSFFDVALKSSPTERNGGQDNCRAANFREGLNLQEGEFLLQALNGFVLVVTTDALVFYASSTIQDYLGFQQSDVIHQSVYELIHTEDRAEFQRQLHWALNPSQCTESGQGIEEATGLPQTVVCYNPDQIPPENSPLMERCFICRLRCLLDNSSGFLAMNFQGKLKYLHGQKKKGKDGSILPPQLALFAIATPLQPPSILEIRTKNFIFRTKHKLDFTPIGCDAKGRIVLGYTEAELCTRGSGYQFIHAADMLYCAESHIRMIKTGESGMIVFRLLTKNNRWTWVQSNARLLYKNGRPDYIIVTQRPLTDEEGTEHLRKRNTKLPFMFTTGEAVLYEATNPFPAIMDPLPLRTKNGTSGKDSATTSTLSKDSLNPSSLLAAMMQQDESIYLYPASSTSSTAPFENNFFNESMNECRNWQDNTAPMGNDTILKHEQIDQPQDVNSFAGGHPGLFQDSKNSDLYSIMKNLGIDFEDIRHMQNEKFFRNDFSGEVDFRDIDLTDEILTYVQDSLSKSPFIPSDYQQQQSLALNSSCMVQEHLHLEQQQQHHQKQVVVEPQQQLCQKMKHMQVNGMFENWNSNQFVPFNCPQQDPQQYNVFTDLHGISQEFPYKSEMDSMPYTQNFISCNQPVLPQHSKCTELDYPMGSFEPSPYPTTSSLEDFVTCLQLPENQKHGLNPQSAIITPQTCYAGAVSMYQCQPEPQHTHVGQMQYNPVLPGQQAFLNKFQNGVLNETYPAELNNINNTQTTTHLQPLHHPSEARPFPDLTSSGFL
Chain of Hepatocyte nuclear factor 3-beta (Homo sapiens) (Q9Y261 whole entry, looked up): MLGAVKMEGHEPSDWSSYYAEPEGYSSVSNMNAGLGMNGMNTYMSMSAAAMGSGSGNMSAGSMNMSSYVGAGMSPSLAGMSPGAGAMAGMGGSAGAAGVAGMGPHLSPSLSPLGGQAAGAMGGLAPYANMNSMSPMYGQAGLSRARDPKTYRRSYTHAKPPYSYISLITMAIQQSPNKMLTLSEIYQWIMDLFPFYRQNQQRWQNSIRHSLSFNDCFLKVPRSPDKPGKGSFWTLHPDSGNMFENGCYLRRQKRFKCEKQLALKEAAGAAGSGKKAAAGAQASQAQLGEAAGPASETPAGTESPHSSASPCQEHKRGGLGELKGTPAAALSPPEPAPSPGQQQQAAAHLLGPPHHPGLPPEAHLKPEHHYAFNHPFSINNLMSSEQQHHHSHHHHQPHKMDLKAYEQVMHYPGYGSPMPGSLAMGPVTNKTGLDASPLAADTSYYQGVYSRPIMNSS
Chain of Retinoic acid receptor alpha (Homo sapiens) (P10276 whole entry, looked up): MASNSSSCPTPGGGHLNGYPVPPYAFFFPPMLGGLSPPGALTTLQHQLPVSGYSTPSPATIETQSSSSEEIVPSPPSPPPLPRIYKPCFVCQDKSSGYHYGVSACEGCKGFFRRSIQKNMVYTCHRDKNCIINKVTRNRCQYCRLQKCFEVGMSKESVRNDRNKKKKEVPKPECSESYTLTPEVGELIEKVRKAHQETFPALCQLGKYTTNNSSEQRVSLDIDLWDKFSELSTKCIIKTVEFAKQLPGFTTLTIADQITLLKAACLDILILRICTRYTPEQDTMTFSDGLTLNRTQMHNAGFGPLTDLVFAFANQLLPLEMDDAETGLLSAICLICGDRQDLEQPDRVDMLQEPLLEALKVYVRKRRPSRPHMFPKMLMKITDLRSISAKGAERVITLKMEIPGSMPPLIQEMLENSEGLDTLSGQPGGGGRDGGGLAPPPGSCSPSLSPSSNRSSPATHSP

For `OCCCCC(F)(F)C(F)(F)C(F)(F)C(F)(F)F`, the outcome in assay [1], in assay [2], in [3], in [4], in assay [5] and in [6] was inactive. For the same compound, the call in assay [7], in assay [8], in assay [9], in assay [10], in assay [11] and in assay [12] was inactive. Besides, the compound was classed as inactive in [13], in assay [14], in [15], in assay [16], in assay [17] and in assay [18]. The outcome in [19] was inactive.

In the case of `OCC(F)(F)C(F)(F)C(F)(F)CO`, the outcome in [1], in assay [2], in [3], in [4], in assay [5] and in assay [6] was inactive. Further, the outcome in assay [7], in [8], in assay [9], in [20], in assay [10] and in assay [11] was inactive. The compound was classed as inactive in assay [12], in assay [13], in assay [15], in assay [16], in assay [17] and in [18]. Besides, the compound was called inactive in assay [19].

On to `CO[Si](C)(CCC(F)(F)C(F)(F)C(F)(F)C(F)(F)C(F)(F)C(F)(F)F)OC`, for which the compound was called inactive in assay [1], in [2], in assay [3], in [4], in assay [5] and in assay [6]. Besides, the result in assay [7], in [8], in assay [9], in assay [20], in assay [10] and in assay [11] was inactive. Further, the result in assay [12], in [13], in [15], in assay [16], in assay [17] and in assay [18] was inactive. The compound was called inactive in assay [19].

As a reminder, the AC50 is the concentration giving half of the maximal activity seen. Turning to `C=CC(=O)OCC(F)(F)C(F)(F)C(F)(F)COC(=O)C=C`, the compound was classed as inactive in assay [1], in assay [2], in [3], in [6], in [7] and in [8]. Besides, the compound was classed as inactive in [9], in [20], in [10], in assay [12], in assay [15] and in assay [16]. Further, the compound was called inactive in assay [17], in [18] and in [19]. In addition, the AC50 in [4] is 31.6 µM (active); in assay [5], 31.7 µM (active); in [11], 78.6 µM (active); in assay [13] it was 42.4 µM (active).

Take `F[Si-2](F)(F)(F)(F)F`: the outcome in [1], in [2], in assay [3], in [4], in [5] and in assay [6] was inactive. Also, the outcome in [7], in assay [8], in assay [9], in [20], in assay [10] and in [11] was inactive. In addition, the compound was called inactive in [12], in assay [13], in [15], in assay [16], in assay [17] and in assay [18]. In assay [19], the call was inactive.
